# Screening results from PubChem.
# This is a sample that favours compounds with a hit; in the whole collection about 4.3% have one here.
# HSF1 activator: increases HSF-1 driven luciferase reporter signal | NIH3T3-HGL HSF-1 luciferase reporter, MG132, 8 h; 100% = twice DMSO control signal | activation, % at 9 µM | hit rate 1.7% among 300,000;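 active means mean replicate activation of at least 50% with a set share of replicates each reaching 50%; inconclusive means only one of those two conditions met; inactive means mean below 50% and too few replicates reaching it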;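 further: 0% = median of the neutral control wells and 100% = twice that signal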
# HSF1 inhib: HSF1 inhibition; activity change, negative = inhibition, % at 7.5 µM (by protocol); AID 2098; hit rate 0.77% among 300,000; NIH3T3-HGL HSE-luciferase, MG132-induced, luminescence 8 h; active compounds read low;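 active means more than half of replicate wells show activity change below -50%, luminescence cut by over half; inconclusive means some wells, but at most half, below -50%; inactive means no replicate well below -50%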;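 further: luciferase reports HSF-1 transcriptional activity via heat shock element; 0% = median of DMSO wells and -100% = zero luminescence signal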
# Wnt act: Wnt/beta-catenin pathway activation. Wnt/beta-catenin reporter cell assay, activator, plate reader. activation, % at 9.35 µM. hit rate 1.2% among 300,000; in the data active means activation above about 30%, passing the limit was not always enough; inconclusive means no clear call, values can overlap the other calls;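 further: 0% = neutral control wells and 100% = positive control wells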
# esBAF inh: SWI/SNF esBAF complex inhibition | reporter increase, % at 12.5 µM | AID 602393 | hit rate 2% among 350,000 | mouse ES cells, Bmi1-luciferase knock-in reporter, 24 h; 100% = twice the neutral-well signal; in the data active means activation above about 40%; inconclusive means no clear call, values can overlap the other calls;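 further: 0% = median of the plate's neutral control wells and 100% = double that signal; a rise in the Bmi1 reporter signal indicates esBAF inhibition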
# SMARCA2 activ: SMARCA2 function activation, primary screen | AID 652017 | activation, % at 9.1 µM | MG213 cells, MMTV-luciferase reporter, dexamethasone, overnight | hit rate 1% among 370,000; in the data active means activation above about 7.8%;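 further: 0% = vehicle wells and 100% = reference activator wells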
# MITF act: increases MITF-driven TRPM1 promoter luciferase signal; SK-MEL-5 TRPM1-promoter luciferase, 24 h; % of positive control, neutral wells = 0; activation, % at 12.5 µM; hit rate 0.75% among 300,000; AID 588334;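 active means mean activation of at least 80% with every replicate also reaching 80%; inconclusive means mean reaches 80% but some replicate falls short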;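 further: 0% = neutral control wells and 100% = parthenolide positive control wells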
# Active calls of the source: *; ? = inconclusive; / = no result shown.
SMILES,HSF1 activator,HSF1 inhib,Wnt act,esBAF inh,SMARCA2 activ,MITF act
COc1ccccc1-c1cn(CC[C@@H]2CC[C@H](NS(=O)(=O)c3ccccc3C)[C@@H](CO)O2)nn1,/,/,/,1,/,/
CC1Cc2cc(/C(O)=C3/C(=O)C(=O)N(CC4CCCO4)C3c3ccco3)ccc2O1 (centres undefined),-67,-56*,/,3,0,-1
CO[C@H]1CN(C)C(=O)c2cc(NC(=O)C3CCC3)ccc2OC[C@H](C)N(C(=O)NC(C)C)C[C@@H]1C,/,/,/,4,/,/
CCCCC(=O)Nc1ccc(S(=O)(=O)Nc2nccc(C)n2)cc1,-10,-13,3,/,-2,2
C[C@@H]1CN([C@H](C)CO)C(=O)c2cc(NC(=O)Cc3ccccc3)ccc2O[C@@H](C)CCCCO[C@@H]1CN(C)C(=O)C1CCCCC1,/,/,/,-3,/,/
O=C(Cc1csc(NC(=O)Nc2ccc(Cl)cc2)n1)NCc1ccccn1,27,16,3,45*,0,58
Cc1[nH]n(-c2ccccc2)c(=O)c1C(C[N+](=O)[O-])c1ccc(Br)cc1 (centres undefined),210*,181,/,/,1,-83
Cc1c(C(=O)O)nn(-c2cccc(C(F)(F)F)c2)c(=O)c1C#N,19,0,0,-6,-4,/
COc1cc(C(=O)O/N=C(\N)c2ccc([N+](=O)[O-])cc2)cc(OC)c1OC,24,2,20,/,1,-2
Cc1ccc(S(=O)(=O)N2CCN(C(=O)COC(=O)COc3ccccc3)CC2)cc1,-21,-8,-2,4,-4,-5
CO[C@@H]1CN(C)C(=O)c2ccc(NS(C)(=O)=O)cc2OC[C@@H](C)N(Cc2cncnc2)C[C@@H]1C,/,/,/,-1,/,/
O=C(Nc1ccc2c(c1)OCCO2)N1CCN(c2ccccc2)CC1,-59,-57*,18,20,0,/
Cc1[nH]nc(Nc2ccc(C(C)C)cc2)c1[N+](=O)[O-],?,26,1,93*,6,114*
CC(=O)Nc1cccc(NC(=O)c2ccc([N+](=O)[O-])cc2Cl)c1,1,8,-1,/,3,4
O=C([C@@H]1[C@@H](CO)[C@@H]2Cn3c(cccc3=O)[C@@H]2N1Cc1ccccc1Cl)N1CCCCC1,/,/,/,0,/,/
C[C@@H]1CN([C@H](C)CO)S(=O)(=O)c2ccc(C3=CCCCC3)cc2O[C@H]1CN(C)C(=O)CN(C)C,/,/,/,-5,/,/
CCOc1cc2c(C#N)c(N3CCCC3)nc(N)c2c(N)n1,-50,-36,4,-1,1,14
C/C=C/c1cnc2c(c1)C(=O)N([C@@H](C)CO)C[C@H](C)[C@@H](CN(C)Cc1ccc3c(c1)OCO3)O2,/,/,/,-4,/,/
COc1ccc(C(=O)OCc2csc(C)n2)c(O)c1,65*,26,8,/,5,70
Nc1ccc2c(c1)C(=O)C(=O)c1ccccc1-2,-95,-95*,/,/,-9,-106
Cc1ccc(-c2nnc(Cc3ccc([N+](=O)[O-])cc3)o2)cc1,15,12,?,-5,5,94*
CC(=O)Nc1ccc2c(c1)C(=O)N(C)[C@@H]1CC[C@H](CC(=O)NCc3ccc(Cl)cc3)O[C@H]1CO2,/,/,/,-2,/,/
O=C(CCNC(=O)c1ccc([N+](=O)[O-])cc1)NCCC1=CCCCC1,-10,-2,5,-9,-1,-8
O=C(NCCOc1ccccc1F)C1CC(=O)N(Cc2ccccc2)C1 (centres undefined),/,/,34*,-12,-5,1
CCOc1cc(C2Nc3ccccc3C(=O)N2c2ccccc2)ccc1O (centres undefined),-4,3,10,45*,1,33
SMILES,HSF1 activator,HSF1 inhib,Wnt act,esBAF inh,SMARCA2 activ,MITF act
COc1ccccc1C1CCN(c2ccc([N+](=O)[O-])c(OC)c2)CC1,23,8,2,55*,0,34
C[C@H](CO)N1C[C@H](C)[C@@H](CN(C)Cc2ccccc2)Oc2ccc(NC(=O)C3CCCCC3)cc2CC1=O,/,/,/,-1,/,/
CCOc1ccccc1NC(=O)c1cccc(N2C(=O)CCC2=O)c1,6,-5,1,3,-1,-7
CCCNC(=O)Nc1ccc2c(c1)C(=O)N(C)C[C@@H](OC)[C@H](C)CN(C(=O)c1ccccc1F)[C@@H](C)CO2,/,/,/,2,/,/
FC(F)(F)c1cc(-c2cccs2)nc2cc(-c3ccccc3)nn12,-10,-7,-3,0,2,-4
CCCCCc1ccc(-c2cn(Cc3ccc(C(=O)c4ccccc4)cc3)nn2)cc1,0,8,3,53*,0,-8
COc1ccc(C2CC(c3ccc(Cl)cc3)=NN2C(C)=O)cc1 (centres undefined),16,18,13,52*,0,41
Cc1c(-c2ccc(Br)cc2)[n+](=O)c2c(n1[O-])CCCCC2,-3,-1,36*,/,5,/
Cc1ccc(-c2[nH]ncc2/C=N/n2c(C)nc3ccccc3c2=O)cc1,-60,-52*,-1,/,-3,/
COc1cccc(C(=O)Nc2ccc(NC(=O)Cc3ccccc3)cc2)c1,-4,-4,-1,-5,1,/
Cc1nn2c(CN(C(=O)COc3ccccc3)c3ccccc3)nnc2c2ccccc12,1,-9,/,/,-2,-11
Cc1ccccc1Nc1nc(N)nc(COC(=O)c2cccn2C)n1,7,1,66*,48*,7,/
COC(=O)c1cc(=O)n(Cc2ccc3c(c2)OCO3)c(=Nc2ccc(F)cc2)s1,-5,-9,5,18,0,-4
Cc1ccc(C(=O)Nc2ccc3c(c2)OCO3)cc1S(=O)(=O)N1CCCC1,26,0,/,79*,0,46
Cc1noc(C)c1NC(=O)Nc1ccc2c(c1)C(=O)N([C@@H](C)CO)C[C@@H](C)[C@@H](CN(C)C(=O)NC(C)C)OCCCC[C@@H](C)O2,/,/,/,1,/,/
CCOC(=O)Cc1csc(NC(=O)c2ccoc2C)n1,57*,16,/,37,3,22
CO[C@@H]1CN(C)C(=O)c2cc(NC(=O)Nc3cccc(Cl)c3)ccc2OC[C@H](C)NC[C@H]1C,/,/,/,0,/,/
O=C1NC(=O)/C(=C/c2ccccn2)S1,21,8,-3,45*,-2,7
Cc1cc2oc3c(c(=O)c2cc1C)C(c1ccc(C(C)C)cc1)N(CCCN1CCOCC1)C3=O (centres undefined),58*,33,-2,-7,1,-16
O=c1c2ccccc2nnn1CSc1ccc2c(c1)OCCO2,76*,49,/,/,4,52
CC(C)NC(=O)N(C)C[C@H]1Oc2cc(C#Cc3ccccn3)ccc2S(=O)(=O)N([C@H](C)CO)C[C@H]1C,/,/,/,-11,/,/
O=C(CSc1c2c(nc3ccc(Cl)cc13)CCCC2)NCCCN1CCOCC1,68*,41,7,/,-3,-14
CNC(=O)C[C@@H]1CC[C@@H]2[C@H](COc3ccc(NC(=O)c4cnccn4)cc3C(=O)N2C)O1,/,/,/,2,/,/
O=C(Nc1ccc(-c2cnco2)cc1)c1ccc(Cl)cc1,/,/,-4,34,3,/
Oc1cccc(/C=C/c2ccc3cccc(O)c3n2)c1,-26,-15,40*,5,3,12
